# Measurements published in the supplement of paper PMC6411743.
# ± gives the standard deviation of the averaged measurements. Targets with the largest changes are over-represented here; the source holds about 6,200 in all.
# How the values were obtained:
# Experiment in all cases: NP40-soluble protein abundance relative to vehicle (solubility fold change) (ratio); higher = more soluble protein in presence of AMP-PNP
# A0A087WXD1|Q96T83 = target: T1, A0A087WXD1|Q96T83 (UniProt Q96T83)
# T1 sequence (whole entry): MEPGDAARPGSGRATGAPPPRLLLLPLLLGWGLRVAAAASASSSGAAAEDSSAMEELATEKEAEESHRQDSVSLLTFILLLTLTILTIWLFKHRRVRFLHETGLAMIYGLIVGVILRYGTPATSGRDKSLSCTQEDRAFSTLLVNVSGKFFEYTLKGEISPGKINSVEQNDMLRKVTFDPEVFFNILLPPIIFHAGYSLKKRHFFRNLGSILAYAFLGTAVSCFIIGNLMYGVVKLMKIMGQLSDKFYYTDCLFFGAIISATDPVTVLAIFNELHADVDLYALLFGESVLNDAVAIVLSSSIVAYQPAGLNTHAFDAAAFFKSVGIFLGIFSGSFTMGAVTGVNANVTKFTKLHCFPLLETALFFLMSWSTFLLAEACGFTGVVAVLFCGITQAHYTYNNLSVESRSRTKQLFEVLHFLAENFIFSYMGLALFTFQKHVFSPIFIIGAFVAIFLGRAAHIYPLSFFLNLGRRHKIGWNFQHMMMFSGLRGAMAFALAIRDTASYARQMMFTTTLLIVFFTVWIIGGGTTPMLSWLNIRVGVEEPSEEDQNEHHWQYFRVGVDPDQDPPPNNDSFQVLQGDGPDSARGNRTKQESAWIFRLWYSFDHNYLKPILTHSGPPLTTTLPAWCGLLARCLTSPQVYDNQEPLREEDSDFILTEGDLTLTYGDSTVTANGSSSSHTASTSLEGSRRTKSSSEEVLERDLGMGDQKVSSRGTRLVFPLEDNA
# In short: (§1)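 Crude Jurkat lysate, prepared by Dounce homogenisation, was exposed to eight concentrations from 0.1 to 10 mM for 10 min at room temperature and then 3 min at 37 °C. Solubilisation used 0.8% NP40 with benzonase for 60 min at 4 °C, followed by ultracentrifugation and TMT labelling of the supernatant for LC-MS/MS. After vsn normalisation of intensities, each value is the fold change against the detergent-processed vehicle within each replicate, across three independent experiments.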
# [1] = target: A0A087WY00|F8W6H6|Q9Y4I1|Q9Y4I1-2|G3V394|Q9Y4I1-3 (UniProt Q9Y4I1)
# In short: as §1
# A0A087WYG2|E9PFH7|Q9UPT6 = target: T2, A0A087WYG2|E9PFH7|Q9UPT6 (UniProt Q9UPT6)
# T2 sequence (whole entry): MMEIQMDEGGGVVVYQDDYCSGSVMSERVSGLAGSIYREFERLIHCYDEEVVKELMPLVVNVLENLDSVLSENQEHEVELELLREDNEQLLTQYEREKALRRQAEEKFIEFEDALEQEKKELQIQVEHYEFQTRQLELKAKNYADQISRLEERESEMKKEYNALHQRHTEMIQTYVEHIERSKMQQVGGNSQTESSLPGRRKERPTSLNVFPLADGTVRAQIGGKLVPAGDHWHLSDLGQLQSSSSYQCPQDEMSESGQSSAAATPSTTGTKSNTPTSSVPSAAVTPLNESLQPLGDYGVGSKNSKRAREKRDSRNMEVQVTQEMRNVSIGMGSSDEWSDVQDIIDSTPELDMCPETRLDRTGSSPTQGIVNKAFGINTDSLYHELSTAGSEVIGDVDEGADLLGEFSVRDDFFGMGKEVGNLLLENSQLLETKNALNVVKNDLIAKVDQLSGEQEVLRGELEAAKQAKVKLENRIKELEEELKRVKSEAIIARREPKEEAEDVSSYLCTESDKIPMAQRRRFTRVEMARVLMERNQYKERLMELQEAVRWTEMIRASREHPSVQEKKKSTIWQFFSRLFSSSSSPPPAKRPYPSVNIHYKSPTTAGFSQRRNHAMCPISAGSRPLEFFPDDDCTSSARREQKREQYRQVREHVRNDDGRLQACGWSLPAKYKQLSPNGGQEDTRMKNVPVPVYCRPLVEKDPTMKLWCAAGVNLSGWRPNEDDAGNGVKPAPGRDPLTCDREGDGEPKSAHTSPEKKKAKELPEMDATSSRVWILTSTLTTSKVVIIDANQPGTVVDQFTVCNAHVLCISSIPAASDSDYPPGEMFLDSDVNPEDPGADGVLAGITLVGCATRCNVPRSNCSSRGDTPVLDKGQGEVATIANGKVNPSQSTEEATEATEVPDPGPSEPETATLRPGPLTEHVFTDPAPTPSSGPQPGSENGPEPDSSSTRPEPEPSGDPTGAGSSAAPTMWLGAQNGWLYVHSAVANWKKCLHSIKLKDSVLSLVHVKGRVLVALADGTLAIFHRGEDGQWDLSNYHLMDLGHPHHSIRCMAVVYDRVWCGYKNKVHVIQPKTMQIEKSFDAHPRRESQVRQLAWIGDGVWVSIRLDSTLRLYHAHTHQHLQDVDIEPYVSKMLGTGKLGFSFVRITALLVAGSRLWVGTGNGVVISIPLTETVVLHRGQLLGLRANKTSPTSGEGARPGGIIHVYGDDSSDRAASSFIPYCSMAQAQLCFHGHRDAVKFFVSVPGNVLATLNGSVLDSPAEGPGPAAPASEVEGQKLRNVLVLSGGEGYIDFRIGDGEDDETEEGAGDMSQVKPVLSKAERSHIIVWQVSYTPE
# In short: as §1
# A0A087WYN9|Q7Z478 = target: T3, A0A087WYN9|Q7Z478 (UniProt Q7Z478)
# T3 sequence (whole entry): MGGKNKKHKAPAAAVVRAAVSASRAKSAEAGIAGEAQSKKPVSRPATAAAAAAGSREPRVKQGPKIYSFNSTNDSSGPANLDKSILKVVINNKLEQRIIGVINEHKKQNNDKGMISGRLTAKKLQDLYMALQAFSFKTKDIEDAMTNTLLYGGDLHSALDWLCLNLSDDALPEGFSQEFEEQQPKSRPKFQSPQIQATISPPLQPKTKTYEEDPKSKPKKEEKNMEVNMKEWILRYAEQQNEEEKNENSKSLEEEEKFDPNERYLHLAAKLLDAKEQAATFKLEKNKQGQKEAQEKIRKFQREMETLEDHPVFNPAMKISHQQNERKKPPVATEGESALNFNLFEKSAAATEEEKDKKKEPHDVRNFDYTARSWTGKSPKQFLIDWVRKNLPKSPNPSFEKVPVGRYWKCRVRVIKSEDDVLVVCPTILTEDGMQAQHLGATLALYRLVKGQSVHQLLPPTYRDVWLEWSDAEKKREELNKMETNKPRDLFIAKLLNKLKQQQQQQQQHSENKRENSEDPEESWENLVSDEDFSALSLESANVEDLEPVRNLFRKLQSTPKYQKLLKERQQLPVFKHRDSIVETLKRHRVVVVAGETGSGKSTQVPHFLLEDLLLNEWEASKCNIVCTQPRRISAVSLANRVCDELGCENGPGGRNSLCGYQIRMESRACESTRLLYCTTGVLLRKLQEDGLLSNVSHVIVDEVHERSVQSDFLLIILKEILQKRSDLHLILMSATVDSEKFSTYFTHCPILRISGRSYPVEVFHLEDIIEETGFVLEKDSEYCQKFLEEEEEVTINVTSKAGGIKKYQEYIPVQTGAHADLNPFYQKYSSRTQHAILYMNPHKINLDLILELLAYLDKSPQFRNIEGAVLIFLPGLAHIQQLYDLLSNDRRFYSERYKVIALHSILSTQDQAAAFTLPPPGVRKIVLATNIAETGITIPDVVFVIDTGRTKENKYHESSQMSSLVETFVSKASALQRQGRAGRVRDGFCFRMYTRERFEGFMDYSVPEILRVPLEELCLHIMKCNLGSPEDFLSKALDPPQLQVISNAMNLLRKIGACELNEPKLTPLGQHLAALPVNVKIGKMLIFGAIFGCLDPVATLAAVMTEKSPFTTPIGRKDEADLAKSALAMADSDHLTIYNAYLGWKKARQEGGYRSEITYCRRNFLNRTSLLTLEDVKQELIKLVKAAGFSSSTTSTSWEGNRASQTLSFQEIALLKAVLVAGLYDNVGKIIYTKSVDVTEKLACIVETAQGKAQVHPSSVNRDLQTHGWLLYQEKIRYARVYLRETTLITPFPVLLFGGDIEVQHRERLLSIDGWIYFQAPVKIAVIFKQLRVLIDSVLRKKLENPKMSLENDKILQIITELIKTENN
# In short: as §1
# A0A087WZ62 = test system: A0A087WZ62
# In short: as §1
# Sequence of A0A087WY00|F8W6H6|Q9Y4I1|Q9Y4I1-2|G3V394|Q9Y4I1-3 (Q9Y4I1 whole entry, one chain of several): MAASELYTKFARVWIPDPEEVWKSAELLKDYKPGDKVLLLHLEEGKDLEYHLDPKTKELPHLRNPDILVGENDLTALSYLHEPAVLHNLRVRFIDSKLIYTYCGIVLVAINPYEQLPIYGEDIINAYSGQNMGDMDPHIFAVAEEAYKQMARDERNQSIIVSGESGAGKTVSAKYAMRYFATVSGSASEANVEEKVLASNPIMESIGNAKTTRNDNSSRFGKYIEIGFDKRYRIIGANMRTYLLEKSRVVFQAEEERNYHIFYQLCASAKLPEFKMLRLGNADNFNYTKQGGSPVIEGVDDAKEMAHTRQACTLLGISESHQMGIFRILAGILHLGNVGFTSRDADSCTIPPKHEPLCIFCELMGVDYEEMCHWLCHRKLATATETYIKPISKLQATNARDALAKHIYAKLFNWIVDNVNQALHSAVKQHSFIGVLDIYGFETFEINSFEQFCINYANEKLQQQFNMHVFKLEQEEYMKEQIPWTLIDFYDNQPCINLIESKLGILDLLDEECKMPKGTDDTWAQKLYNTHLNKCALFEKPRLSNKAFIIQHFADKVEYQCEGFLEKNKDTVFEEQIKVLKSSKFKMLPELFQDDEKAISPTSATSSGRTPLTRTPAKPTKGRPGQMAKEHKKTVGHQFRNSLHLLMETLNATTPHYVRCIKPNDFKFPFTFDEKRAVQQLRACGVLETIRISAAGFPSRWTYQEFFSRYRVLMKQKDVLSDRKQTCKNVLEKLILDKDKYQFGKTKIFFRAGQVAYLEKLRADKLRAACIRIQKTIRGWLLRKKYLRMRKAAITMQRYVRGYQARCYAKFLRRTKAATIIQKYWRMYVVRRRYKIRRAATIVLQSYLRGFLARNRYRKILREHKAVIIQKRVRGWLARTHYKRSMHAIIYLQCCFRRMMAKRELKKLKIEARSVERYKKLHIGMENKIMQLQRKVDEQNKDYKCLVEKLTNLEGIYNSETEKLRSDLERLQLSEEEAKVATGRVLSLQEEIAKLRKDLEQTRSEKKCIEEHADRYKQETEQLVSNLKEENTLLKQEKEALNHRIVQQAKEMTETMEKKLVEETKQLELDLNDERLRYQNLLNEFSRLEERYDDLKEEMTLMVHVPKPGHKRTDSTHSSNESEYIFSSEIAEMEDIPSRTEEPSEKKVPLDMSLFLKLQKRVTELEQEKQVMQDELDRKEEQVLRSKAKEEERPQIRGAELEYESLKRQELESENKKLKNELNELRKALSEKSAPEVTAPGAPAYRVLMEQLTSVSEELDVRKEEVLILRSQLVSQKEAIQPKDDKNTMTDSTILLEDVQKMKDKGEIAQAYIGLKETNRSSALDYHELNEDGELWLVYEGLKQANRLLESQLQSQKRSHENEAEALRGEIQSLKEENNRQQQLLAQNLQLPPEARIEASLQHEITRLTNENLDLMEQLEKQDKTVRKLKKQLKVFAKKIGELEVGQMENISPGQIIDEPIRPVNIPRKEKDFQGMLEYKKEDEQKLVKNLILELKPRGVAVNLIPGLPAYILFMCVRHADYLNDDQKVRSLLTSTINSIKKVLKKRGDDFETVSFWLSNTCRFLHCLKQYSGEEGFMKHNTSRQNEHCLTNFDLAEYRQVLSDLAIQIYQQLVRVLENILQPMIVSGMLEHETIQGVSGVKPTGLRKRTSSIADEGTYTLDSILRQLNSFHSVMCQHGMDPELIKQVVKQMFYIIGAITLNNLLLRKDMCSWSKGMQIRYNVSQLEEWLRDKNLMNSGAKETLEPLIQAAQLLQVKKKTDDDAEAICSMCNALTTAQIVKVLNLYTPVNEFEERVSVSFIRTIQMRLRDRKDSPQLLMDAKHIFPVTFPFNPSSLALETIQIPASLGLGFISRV
compound,measurement,setting,value
Nc1ncnc2c1ncn2[C@@H]1O[C@H](COP(=O)(O)OP(=O)(O)NP(=O)(O)O)[C@@H](O)[C@H]1O [adenylyl imidodiphosphate],NP40-soluble protein abundance,A0A087WXD1|Q96T83; concentration: 1mM,0.971 ± 0.05
same,NP40-soluble protein abundance,A0A087WXD1|Q96T83; concentration: 2mM,0.973 ± 0.015
same,NP40-soluble protein abundance,A0A087WXD1|Q96T83; concentration: 4mM,0.958 ± 0.033
same,NP40-soluble protein abundance,A0A087WXD1|Q96T83; concentration: 6mM,0.948 ± 0.038
same,NP40-soluble protein abundance,A0A087WXD1|Q96T83; concentration: 8mM,0.935 ± 0.027
same,NP40-soluble protein abundance,A0A087WXD1|Q96T83; concentration: 10mM,0.9324 ± 0.0081
same,NP40-soluble protein abundance,[1]; concentration: 1mM,1.9 ± 0.27
same,NP40-soluble protein abundance,[1]; concentration: 2mM,1.97 ± 0.29
same,NP40-soluble protein abundance,[1]; concentration: 4mM,2.07 ± 0.28
same,NP40-soluble protein abundance,[1]; concentration: 6mM,2 ± 0.31
same,NP40-soluble protein abundance,[1]; concentration: 8mM,1.96 ± 0.29
same,NP40-soluble protein abundance,[1]; concentration: 10mM,2.01 ± 0.24
same,NP40-soluble protein abundance,A0A087WYG2|E9PFH7|Q9UPT6; concentration: 1mM,1.01 ± 0.034
same,NP40-soluble protein abundance,A0A087WYG2|E9PFH7|Q9UPT6; concentration: 2mM,1.03 ± 0.025
same,NP40-soluble protein abundance,A0A087WYG2|E9PFH7|Q9UPT6; concentration: 4mM,1.03 ± 0.025
same,NP40-soluble protein abundance,A0A087WYG2|E9PFH7|Q9UPT6; concentration: 6mM,0.988 ± 0.026
same,NP40-soluble protein abundance,A0A087WYG2|E9PFH7|Q9UPT6; concentration: 8mM,0.981 ± 0.022
same,NP40-soluble protein abundance,A0A087WYG2|E9PFH7|Q9UPT6; concentration: 10mM,1 ± 0.023
same,NP40-soluble protein abundance,A0A087WYN9|Q7Z478; concentration: 1mM,1.31 ± 0.067
same,NP40-soluble protein abundance,A0A087WYN9|Q7Z478; concentration: 2mM,1.49 ± 0.079
same,NP40-soluble protein abundance,A0A087WYN9|Q7Z478; concentration: 4mM,1.73 ± 0.18
same,NP40-soluble protein abundance,A0A087WYN9|Q7Z478; concentration: 6mM,1.9 ± 0.22
same,NP40-soluble protein abundance,A0A087WYN9|Q7Z478; concentration: 8mM,2.01 ± 0.24
same,NP40-soluble protein abundance,A0A087WYN9|Q7Z478; concentration: 10mM,2.1 ± 0.29
same,NP40-soluble protein abundance,A0A087WZ62; concentration: 1mM,0.976 ± 0.026
same,NP40-soluble protein abundance,A0A087WZ62; concentration: 2mM,0.963 ± 0.027
same,NP40-soluble protein abundance,A0A087WZ62; concentration: 4mM,0.931 ± 0.022
